From article PMC4336329 (PLoS ONE, 2015) come the findings set out here.

Screen size: about 310,000 compounds; about 2,200 (0.71%) showed an effect of 50% or more. Effects have a minus sign here. The list comes from a sample in which strong results are over-represented; it also holds similar structures and randomly drawn compounds.

For the assay, the target named is human ether-à-go-go-related gene (hERG) potassium channel (human, UniProt Q12809). Nature of the assay: primary screen, population patch clamp on CHO cells stably expressing hERG; higher = less effect of the substance. How it is done: Briefly, Chinese hamster ovary (CHO) cells stably expressing the hERG channel were dislodged from tissue culture flasks and dispensed into PPC plates. […] During the recording, background leak currents were estimated by a 100 ms step to -80 mV from an initial holding potential of -70 mV and subtracted from the subsequent current measurement. The campaign was conducted in two phases using slight differences in recording protocol. In the first phase, the initial voltage pulse used a 100 ms step to -30 mV from a holding potential of -70 mV, a 2 s conditioning step to +25 mV, and a 2 s test step to -30 mV. During the second phase of the screen, the potential during the conditioning step was raised to +45 mV. In both phases of the campaign, a secondary voltage pulse was applied using the same parameters as the second phase initial pulse. The initial and secondary pulses were applied in the absence of compound, and upon application of 1 μM and 10 μM test concentrations. Small molecule effects on hERG current density were quantified by […].
Sequence of human ether-à-go-go-related gene (hERG) potassium channel (Q12809 whole entry, looked up): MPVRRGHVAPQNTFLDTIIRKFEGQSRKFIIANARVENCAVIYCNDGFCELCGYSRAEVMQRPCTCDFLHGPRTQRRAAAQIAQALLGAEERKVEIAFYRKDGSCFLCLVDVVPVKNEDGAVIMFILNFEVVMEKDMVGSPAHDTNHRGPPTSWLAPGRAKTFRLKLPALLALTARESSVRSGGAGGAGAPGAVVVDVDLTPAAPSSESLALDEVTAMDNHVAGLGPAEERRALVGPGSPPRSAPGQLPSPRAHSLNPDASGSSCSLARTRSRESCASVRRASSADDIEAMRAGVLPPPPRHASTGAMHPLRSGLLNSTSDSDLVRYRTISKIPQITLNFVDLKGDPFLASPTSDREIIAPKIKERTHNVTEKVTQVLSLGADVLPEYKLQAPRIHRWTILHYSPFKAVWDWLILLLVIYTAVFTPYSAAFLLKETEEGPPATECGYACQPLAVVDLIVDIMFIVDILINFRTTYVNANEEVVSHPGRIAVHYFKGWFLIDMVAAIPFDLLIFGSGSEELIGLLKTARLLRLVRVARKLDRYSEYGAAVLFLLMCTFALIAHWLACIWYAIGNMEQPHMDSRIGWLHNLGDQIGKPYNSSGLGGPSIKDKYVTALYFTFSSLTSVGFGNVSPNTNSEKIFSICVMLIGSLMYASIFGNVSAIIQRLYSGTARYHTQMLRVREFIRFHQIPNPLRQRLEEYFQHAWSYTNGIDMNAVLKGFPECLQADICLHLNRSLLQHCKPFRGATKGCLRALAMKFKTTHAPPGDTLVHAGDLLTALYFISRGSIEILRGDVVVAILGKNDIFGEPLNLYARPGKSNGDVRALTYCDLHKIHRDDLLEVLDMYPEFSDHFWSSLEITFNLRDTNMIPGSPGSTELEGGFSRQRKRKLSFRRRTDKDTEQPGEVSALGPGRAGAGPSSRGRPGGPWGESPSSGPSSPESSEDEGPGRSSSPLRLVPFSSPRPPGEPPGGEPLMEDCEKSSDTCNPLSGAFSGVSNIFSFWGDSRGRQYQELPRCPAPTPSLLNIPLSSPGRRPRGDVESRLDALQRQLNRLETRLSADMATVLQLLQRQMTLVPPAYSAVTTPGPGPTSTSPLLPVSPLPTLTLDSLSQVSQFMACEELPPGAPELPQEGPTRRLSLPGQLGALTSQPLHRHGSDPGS
On to `COc1ccc(CN2CCCC(CNC(=O)c3ccc(F)cc3)C2)c(F)c1` (stereo not shown), for which the “hERG current change (%, negative = inhibition) at 1uM” value was -50.4%.
With `CSCC(C)N1CCC(CO)(CCCc2ccccc2)CC1` (stereo not shown), the “hERG current change (%, negative = inhibition) at 1uM” value came to -11.2%.
In the case of `O=C1N(Cc2cccnc2)C[C@@H]2C[C@@H](c3cccc(OCc4ccccc4)c3)N3CCC[C@@]123`, the “hERG current change (%, negative = inhibition) at 1uM” value was -17.8%.
Under `N=c1c2c(-c3ccccc3)c(-c3ccccc3)n(Cc3ccco3)c2ncn1Cc1ccco1` stands -26.8%; under `CNC(=O)C1CCN(S(=O)(=O)c2c(C)noc2/C=C/c2ccc(C)cc2)CC1`, 10.2%; under `Cc1ccc(-c2cc(-c3ccccc3)cc(-c3ccccc3)[n+]2-c2ccccc2)cc1.[O-][Cl+3]([O-])([O-])[O-]`, -80.4%.
Take `CCCCN(C)CCCNC(=O)c1cn(C)c2ccc(S(=O)(=O)N(C)C3CCCCC3)cc2c1=O`: the “hERG current change (%, negative = inhibition) at 1uM” value was determined as -45.6%.
Under `CCN1CCc2nc3ccccc3c(C(=O)Nc3ccc(C#N)cc3)c2C1` stands -65.8%; under `CNC(=S)Nc1ccc(C(N)=O)cc1`, 10.2%; under `Cc1nc(C)c(-c2csc(Nc3ccc(O)c(C(=O)O)c3)n2)s1`, 13.6%.
For `COc1ccc(C(=O)NC2CC2)cc1OC1CCN(C/C=C/c2ccccc2)CC1`, the “hERG current change (%, negative = inhibition) at 1uM” value is on record as -84.3%.
Under `O=C(Nc1ccc(Cn2nnc3ccccc32)cc1)c1ccco1` stands 9.6%.
Under `O=C(CNC(=S)N(CCCN1CCOCC1)Cc1cccs1)NCc1ccc(Cl)cc1` stands -61.3%; under `N=c1nc(N)nc2n1NC(c1ccc(F)cc1)=CS2`, -3.69%; under `COc1ccc(OC)c(CN2CCC(CO)(CCOc3ccccc3)CC2)c1`, -30%.
With `CCOc1ccc2c(c1)sc(N)[n+]2Cc1cc(C)cc2cccnc12.[Br-]`, the “hERG current change (%, negative = inhibition) at 1uM” value is reported as -56.2%.
For `CC(Oc1cc2oc(=O)c3c(c2cc1Cl)CCC3)C(=O)NCCCN1CCOCC1` (stereo not shown), the “hERG current change (%, negative = inhibition) at 1uM” value is on record as 13.3%.
With `N#Cc1ccccc1S(=O)(=O)N1CCC(C(=O)NCc2ccccc2CN2CCCC2)CC1`, the “hERG current change (%, negative = inhibition) at 1uM” value is -45.7%.
Regarding `COc1ccccc1CC(=O)N1CCN(c2ccc([N+](=O)[O-])cc2)CC1`, the “hERG current change (%, negative = inhibition) at 1uM” value amounted to -8.15%.
Under `O=C(CC1CCCC1)Nc1nnc(C2CC2)s1` stands 11.5%; under `CCCCNC(=O)C1CCC(CNS(=O)(=O)c2c(C)cc(C)cc2C)CC1` (stereo not shown), -13.4%; under `COCCCNC(=O)CS(=O)(=O)Cc1nc(-c2cccc(OC)c2)oc1C`, 11.3%.
For `COc1ccc(CCN(C)CC(O)COC(c2ccc(F)cc2)c2ccc(F)cc2)cc1OC` (stereo not shown), the “hERG current change (%, negative = inhibition) at 1uM” value was -79.9%.
Under `Cc1ccc(SCCOCCN2CCc3ccccc3C2)cc1` stands -6.57%; under `COc1ccc(-n2c(-c3ccc(Br)cc3)c[n+]3c2CCCCC3)cc1.[Br-]`, -24.6%.
As to `O=C(OCn1nnc2ccccc2c1=O)c1cccc(S(=O)(=O)N2CCOCC2)c1`, the “hERG current change (%, negative = inhibition) at 1uM” value came to 12.9%.
For `CCOC(=O)N1CCN(Cc2cn[nH]c2-c2ccc(-c3ccccc3)cc2)CC1`, the “hERG current change (%, negative = inhibition) at 1uM” value is given as 7.03%.
Under `CCCOc1ccc(C2c3c(oc4cc(C)c(C)cc4c3=O)C(=O)N2CCCN2CCOCC2)cc1` (stereo not shown) stands 7.1%; under `C#CCN(N(C)c1ncc(C(F)(F)F)cc1Cl)S(=O)(=O)c1ccc2ccccc2c1`, 14.3%.
Under `CCOC(=O)CSc1nnc(Cn2c(=O)sc3ccccc32)n1C` stands -3.18%; under `Cn1cnnc1SC(C(=O)Nc1ccc(F)cc1)c1ccccc1` (stereo not shown), 4.93%; under `Cc1nc(N2CCN(S(=O)(=O)c3ccccc3)CC2)c2cc(-c3ccccc3)sc2n1`, 2.54%.
Under `O=C(NNC(=O)c1sc2cccc(Cl)c2c1Cl)Nc1ccccc1` stands 13.9%; under `Cc1ccc(C(=O)C[n+]2cccc3ccccc32)cc1.[Br-]`, 7.24%; under `CCOC(=O)[C@@H]1[C@H]2COc3cc(OC)ccc3[C@@H]2N2C(=O)N(c3ccc(Br)cc3)C(=O)[C@@]12C`, 5.83%.
On to `Cl.O=S1(=O)N=C(N(CCO)/N=C/c2ccncc2)c2ccccc21`, for which the “hERG current change (%, negative = inhibition) at 1uM” value amounted to 7.58%.
As for `Cc1c(C(=O)N2CCN(CCc3ccccc3)CC2)oc2ccccc12`, the “hERG current change (%, negative = inhibition) at 1uM” value was determined as -36%.
On to `O=C(NC1CCCCC1)c1ccccc1NC(=O)C1CC(=O)N(c2ccc(Cl)cc2)C1` (stereo not shown), for which the “hERG current change (%, negative = inhibition) at 1uM” value is on record as 13.2%.
Under `CCc1ccc(C(=O)c2cnc3ccc(OC)cc3c2N2CCN(CC)CC2)cc1` stands -46.6%.
Take `O=C(CNCc1cccc2ccccc12)Nc1ccccc1[N+](=O)[O-]`: the “hERG current change (%, negative = inhibition) at 1uM” value was 1.68%.
For `CC(C)COC(=O)CCNc1n[nH]c(=O)[nH]c1=O`, the “hERG current change (%, negative = inhibition) at 1uM” value was 3.64%.
Regarding `Cc1ccc(S(=O)(=O)N2CCOCC2)cc1NC(=O)COC(=O)CNC(=O)c1ccc(C(C)(C)C)cc1`, the “hERG current change (%, negative = inhibition) at 1uM” value is reported as 20.2%.
Under `O=C1N(Cc2cccnc2)C[C@@H]2C[C@@H](c3cccc(Oc4ccccc4)c3)N3CCC[C@@]123` stands -4.79%.
